# Source: PubChem BioAssay AID1159506 (National Center for Advancing Translational Sciences (NCATS), 2015)
# Whole data set: some 59,000 sequences, median the read-out near -0.00055, cut for the lowest 2% near -2. Many of the other results were omitted from the sample, so the lowest values are more common in it than they were.
# Experiment: Identification of proteins required for the processing of the EWS-FLI1 nascent transcript;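 note: robust z of luciferase light less the median z of siRNAs with the same seed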
# Conditions: TC32 Ewing sarcoma NR0B1-luc vs CMV-luc (EWS-FLI1 target promoter against control promoter), 48 h; screened at 20 nM (by protocol)
# Summary of the method: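 Readout: OneGlo luminescence, 48 h post-transfection, TC32-NR0B1-luc vs TC32-CMV-luc in parallel. siRNA 20 nM final, RNAiMax lipid, 600 cells/well; z-score-MAD transformed, then seed-adjusted.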
row,Sequence,seed-corrected z-score
1,UGACUAUUAGGUCUUUAGC against BCAT1,-0.111
2,UCUGUUGUUAGCACACGUC against NID1,-0.891
3,UCUGAUAGCAAUAACUUGG against PPCS,-0.294
4,AAGUUGCCAAGAACAUGCU against LINC01168,-3.59
5,AAUAAGACUCCUAAAAUCC against OR2A25,-2.04
6,UGUGCCUUUCUGACGAUGG against SBK2,0.535
7,UGGGAGCAAAGCAUAGUCG against PNMA3,-1.88
8,UACACUCUAAGAGCUCUUC against BCAT1,1.4
9,UGUCGGAUGAGGUCAUUGC against TNS4,-2.96
10,UCUAGUAUUACUGCUACUG against DDHD2,0.72
11,ACGAUUACAACUUCGAUCC against DOCK7,1.63
12,UAAGGUGUGAACUAUAAGG against ZNF267,-0.0939
13,UCAGUUGCUUAUGAUAGUC against CCDC73,-2.71
14,UUAACUGCAGGCUUAUACU against AKR1B1,-1.42
15,UAAGAAAUGAUGCUCAAUG against LMAN1L,-0.257
16,UACAAGAAUAGUCACAAUG against OR5H1,0.319
17,UUAUUUAUCUGAGUUGUGA against NFIA-AS1,-2.52
18,UUCUCUUCCAUCUCCGCCC against TNRC18,-0.725
19,UCCAUUCCUAUACUAGUCC against ABCG2,-0.43
20,UAUGUGCUUACUAGGGUCA against SSR3,-0.244
21,UCAGUUUGAUUAUUUCUCU against RASSF4,0.41
22,AUUUGGGACACUCAAAGGG against ZBTB48,-0.672

row,Sequence,seed-corrected z-score
1,UUCGUGAUCAUCUUCUCAC against PHYH,0.854
2,UGAGAGUUAAAGGCCUUUC against ABHD14A,-2.97
3,AUAAUCACACUGUCAACUG against ACAA2,-0.323
4,UUAGUUGCAAGGCAUUCAG against FAM135A,-4.23
5,AAUGAUGAAUCCACCUUCG against ARMC10P1,-0.435
6,UAAAUUUGCCCUGCUCUUG against OR2B11,0.408
7,UAUAAGAAAUGGUUUUGUC against OR6C6,0.719
8,AAGACUUCCAUCUAAGAUC against SLC39A11,-1.62
9,UACGCGGGCAAACUUCUCC against LRRC14,0.0562
10,UUAUGCUUAGGUAACUUGC against AADACL3,-3.87
11,AUGACUUUAGGUCGCAUCG against FBXL12,-13.4
12,AAAACUUCAAAUACCAUGC against SRPK1,-1.05
13,UCCUGGAUACCUAACACCC against USP26,0.09
14,UCCUCAUGUAUUUUGGUCC against ELOVL5,-0.118
15,UAAUAUGAUGUCUUCAACC against GABRQ,0.559
16,AUUGAUGUAAUCUCCGUCC against PTPN7,-1.34
17,UUCUCUAGGAUGGAAAACC against LOC728752,0.253
18,UUAAUGGUCCUGUAGUAAC against MTMR1,0.139
19,UAAAGGUCAAGCAGUCAGU against PVRL4,0.651
20,UACGCUUUCUCUACAGUAC against ZNF606,0.237
21,UCAUGUAAUCUAGCGAUCG against ENTHD1,0.768
22,UCUGUCUCCGCUUGGAGUG against FOS,0.622

row,Sequence,seed-corrected z-score
1,UAUUCGUCAGCUCAAACUC against IQCH,-1.02
2,UGAUGAGAUAGAGCCGUGC against TRIM56,-0.836
3,UUUCGUAACCCUUCUGGGC against GNPTAB,0.263
4,AUGGUUGCGGUAGAAGACG against PHYHIP,0.484
5,UUAUUGAUGCGUUGAUUUG against CCDC88C,0.00274
6,AAGGCAUUAAGACUCUUGG against HDAC3,-0.388
7,UUCCUUAACCCAUCUACAG against C2orf49,0.273
8,UUCCAGCCCAUGAGAACCC against DKK2,0.436
9,UCACUGUUUACUUAGCGCU against HIST1H2BJ,1.62
10,UGUACAUAGACGGUGAGGC against CD200,0.299
11,UAAACUUCCCUUUAAAAAC against IRF8,-0.00875
12,UGCGGUUGACCGUAUAGAC against KBTBD13,-2.49
13,UCGGUGUAAGGUGUCCAUG against POU2AF1,-0.0736
14,UGAGGAGCGACAAUCUUCC against TFAP2C,-0.276
15,UUAGGCUCUUUGUAUGUCC against ELOVL4,0.198
16,UGAUUUUCUGCACAAGUCC against NELL2,0.658
17,AGUUAUAUCAGUCGUGAUC against FERMT2,0.187
18,UCAUAGAAGAGGUCUGUCU against PHF5A,-2.2
19,UUCAUGACAGUGACGAUGC against ITPR3,-0.0506
20,UAUACUAUUGGUAAGUGCA against SND1-IT1,-0.0514
21,UUUGGAGCCGAAAGCAUUG against TBX4,-0.381
22,UUCCUGCUUGCCUCUAUGG against USP17L9P,-0.281

row,Sequence,seed-corrected z-score
1,UUAAUUGCAUUUGCAGACC against CCDC171,0.492
2,UGUGGAUUCGCAUUCGUGC against WNT10B,-0.172
3,UGCAGUUUGACGGUGCCUC against TMEM204,-0.467
4,AAAGCCCAAAUAUAGUUCC against NEUROD4,0.947
5,AAUACUUGAAGGAAUAGGC against SUPT6H,-5.83
6,UUUGCCUAGACUAUGCUUG against PPARGC1B,-1.6
7,UUCCGAAAUGAAAAGGAUC against GMPR2,0.18
8,UACAUGUCAAAUGAGCUCC against KIR2DL5B,-2.25
9,UGUGCGACUGGAGAAUGCG against KRT81,-0.00183
10,UUGGGUUCGAUAUCUGCUU against CALML4,0.413
11,AAGGUGGUAGGCACUUUGG against MAVS,-2.67
12,AUGACUUUUAGUGUAAUCC against LOC439994,-2.2
13,UUAUGUACCUUGUUACAUU against CD72,-0.111
14,UCUAGUAACUCCAUAAGUU against NAA20,0.8
15,AGUGGAAACAGGAUGGAUG against GAL3ST4,-0.271
16,UCCAAGAUGAUUCCUCUCC against ZNF557,-0.0489
17,UAAGGUAAUGAUUACCACC against RBKS,-0.288
18,UAAGAUAUUUGUCCAACAG against YWHAB,0.25
19,UUUUGUUGUGAGCUGAUGC against SF3B4,-3
